Assay results published in PubChem BioAssay (EPA / NIEHS).
Active and inactive are the calls of the source. The calls were made as follows: active = hit-call score of the fitted dose curve at least 0.9, where 1 is the maximum; inactive = score below 0.9.

Key:
[1] = target: CCAAT/enhancer-binding protein beta (Homo sapiens) (UniProt P17676); test: ATG_C_EBP_CIS: Attagene CIS-FACTORIAL HepG2 Assay for human CCAAT/Enhancer Binding Protein (C/EBP) beta (AID 2282927); conditions: HepG2 Attagene cis-factorial transcription factor reporter; actives raise or lower the signal
Chain of CCAAT/enhancer-binding protein beta (Homo sapiens) (P17676 whole entry, looked up, the tested form may be a part): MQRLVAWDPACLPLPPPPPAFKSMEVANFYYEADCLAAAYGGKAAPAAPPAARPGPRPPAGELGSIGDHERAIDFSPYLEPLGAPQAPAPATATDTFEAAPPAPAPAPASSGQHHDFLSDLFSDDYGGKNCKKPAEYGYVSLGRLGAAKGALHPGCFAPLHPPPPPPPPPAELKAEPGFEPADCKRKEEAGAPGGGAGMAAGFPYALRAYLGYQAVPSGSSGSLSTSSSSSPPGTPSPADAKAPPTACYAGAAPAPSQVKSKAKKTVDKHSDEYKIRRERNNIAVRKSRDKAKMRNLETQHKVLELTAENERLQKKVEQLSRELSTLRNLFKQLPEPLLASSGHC
In short: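 Endogenous C/EBPb-driven reporter transcripts measured in transfected human HepG2 cells at 24 h via RT-PCR and capillary electrophoresis of labelled fragments. Activity fitted in both directions relative to DMSO baseline.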

[2] = ATG_CMV_CIS: Attagene CIS-FACTORIAL HepG2 Assay for human CMV (Internal Marker) (AID 2282928); conditions: HepG2 CMV promoter reporter, transcription factor profiling; actives raise or lower the signal;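 also: endpoint acts as a background internal control marker rather than a target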
In short: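 Endogenous transcription factor activity read in HepG2 via transfected cis-promoter reporter units. After 24 h dosing, reporter mRNA measured by RT-PCR/capillary electrophoresis; gain or loss of signal fit relative to DMSO.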

[3] = ATG_DR4_LXR_CIS: Attagene CIS-FACTORIAL HepG2 Assay for human Liver X Receptor (LXR), DR4 submotif (AID 2282929); conditions: HepG2 Attagene DR4 cis-reporter, mRNA transcription; actives raise or lower the signal
In short: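 Cells were transfected with multiple reporter transcription units, exposed to chemicals for 24 hours, then lysed for RNA. Reporter mRNA induction was measured by RT-PCR with capillary electrophoresis detection and fitted in both directions relative to DMSO.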

[4] = ATG_AP_1_CIS: Attagene CIS-FACTORIAL HepG2 Assay for human Activator Protein 1 (AP-1) (AID 2282931); conditions: HepG2 Attagene cis-factorial AP-1 reporter mRNA; actives raise or lower the signal
In short: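 Endogenous transcription-factor activity in human HepG2 liver cells is read through a cis-promoter reporter transcript, sampled 24 h after dosing. Detection uses RT-PCR with capillary electrophoresis; values come from bidirectional fitting relative to DMSO.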

[5] = ATG_AP_2_CIS: Attagene CIS-FACTORIAL HepG2 Assay for human Activator Protein 2 (AP-2) (AID 2282932); conditions: HepG2 AP-2 cis-reporter, Attagene transcription factor profiling; actives raise or lower the signal
In short: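 HepG2, transient MRTU transfection, cis-regulated reporters; 24 h compound exposure; RNA isolated, RT-PCR, 6-FAM labelling, HpaI digest, CE fluorescence. DMSO = negative control/baseline, bidirectional fit.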

[6] = ATG_BRE_CIS: Attagene CIS-FACTORIAL HepG2 Assay for human Bone Morphogenetic Protein (BMP) Response Element (BRE) (AID 2282933); conditions: HepG2 BMP response element reporter, Attagene transcription factor profiling; actives raise or lower the signal
In short: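 A HepG2 multiplex reporter system measured inducible reporter mRNA 24 h post-dosing. Detection: RT-PCR, 6-FAM primer extension, HpaI digestion, capillary electrophoresis. Activity fitted bidirectionally relative to DMSO.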

Measured: outcome

CC(=O)CCc1ccc(O)cc1
inactive: [1] | [2] | [3] | [4] | [5] | [6]
